Laboratory results: the supplement of paper PMC11732987, “Enantioselective OTUD7B fragment discovery through chemoproteomics screening and high-throughput optimisation” (Communications Chemistry, 2025)

Experiments:
Experiment in all cases: log2 ratio of Biotin-Ahx-Ub-VS probe labelling (fragment/DMSO); higher = less target engagement (more negative = stronger competition), active = hit call of the paper (q ≤ 0.05, log2 ratio ≤ -1)
Conditions in all cases: compound concentration: 200 uM; treatment time: 3 h
ALG13 = target: T1, ALG13 (UniProt Q9NP73)
T1 sequence (whole entry): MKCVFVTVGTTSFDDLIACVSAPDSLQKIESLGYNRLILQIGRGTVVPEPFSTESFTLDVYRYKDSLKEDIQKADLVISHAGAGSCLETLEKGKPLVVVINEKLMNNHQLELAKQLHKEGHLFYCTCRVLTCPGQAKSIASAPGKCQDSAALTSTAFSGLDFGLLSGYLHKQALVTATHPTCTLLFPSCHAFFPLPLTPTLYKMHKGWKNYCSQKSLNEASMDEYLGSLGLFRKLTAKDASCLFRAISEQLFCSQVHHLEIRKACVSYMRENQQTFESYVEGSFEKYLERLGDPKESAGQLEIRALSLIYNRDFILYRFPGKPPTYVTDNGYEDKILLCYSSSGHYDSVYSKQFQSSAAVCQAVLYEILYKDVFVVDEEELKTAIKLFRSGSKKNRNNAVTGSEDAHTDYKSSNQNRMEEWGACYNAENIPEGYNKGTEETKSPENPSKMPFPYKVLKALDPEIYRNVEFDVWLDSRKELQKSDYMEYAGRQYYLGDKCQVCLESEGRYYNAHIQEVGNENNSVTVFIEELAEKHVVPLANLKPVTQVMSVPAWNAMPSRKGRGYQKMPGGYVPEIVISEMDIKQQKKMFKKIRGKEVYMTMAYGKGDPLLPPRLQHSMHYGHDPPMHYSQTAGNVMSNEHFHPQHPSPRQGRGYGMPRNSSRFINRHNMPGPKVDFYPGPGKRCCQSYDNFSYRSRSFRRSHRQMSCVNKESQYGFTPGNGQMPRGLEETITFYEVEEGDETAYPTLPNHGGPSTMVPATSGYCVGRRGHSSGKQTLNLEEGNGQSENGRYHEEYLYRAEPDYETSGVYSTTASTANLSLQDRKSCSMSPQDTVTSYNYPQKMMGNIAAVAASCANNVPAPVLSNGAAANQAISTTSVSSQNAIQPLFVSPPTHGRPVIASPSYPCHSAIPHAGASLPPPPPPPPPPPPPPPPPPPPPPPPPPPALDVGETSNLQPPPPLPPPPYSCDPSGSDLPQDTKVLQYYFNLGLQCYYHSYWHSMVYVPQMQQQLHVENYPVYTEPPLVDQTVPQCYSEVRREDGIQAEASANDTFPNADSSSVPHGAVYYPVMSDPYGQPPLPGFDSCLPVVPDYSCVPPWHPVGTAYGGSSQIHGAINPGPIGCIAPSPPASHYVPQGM
In short: (§1)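 HEK293T lysate (495 µg per sample, in Tris/CHAPS/IGEPAL buffer with protease inhibitors) was exposed in triplicate for 3 h to fragment at 200 µM or to vehicle, then to Biotin-Ahx-Ub-VS at 0.5 µM final for 1 h. Labelled DUBs were enriched on NeutrAvidin, digested with LysC and trypsin, and analysed by diaPASEF LC-MS/MS. Spectronaut label-free quantities were normalised to the global median, and values are average log2 ratios of fragment over vehicle from an unpaired t-test. Only proteins with ≥2 unique peptides were used.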

ATXN3 = ATXN3 (UniProt P54252)
In short: as §1

BAP1 = target: T2, BAP1 (UniProt Q92560)
T2 sequence (whole entry): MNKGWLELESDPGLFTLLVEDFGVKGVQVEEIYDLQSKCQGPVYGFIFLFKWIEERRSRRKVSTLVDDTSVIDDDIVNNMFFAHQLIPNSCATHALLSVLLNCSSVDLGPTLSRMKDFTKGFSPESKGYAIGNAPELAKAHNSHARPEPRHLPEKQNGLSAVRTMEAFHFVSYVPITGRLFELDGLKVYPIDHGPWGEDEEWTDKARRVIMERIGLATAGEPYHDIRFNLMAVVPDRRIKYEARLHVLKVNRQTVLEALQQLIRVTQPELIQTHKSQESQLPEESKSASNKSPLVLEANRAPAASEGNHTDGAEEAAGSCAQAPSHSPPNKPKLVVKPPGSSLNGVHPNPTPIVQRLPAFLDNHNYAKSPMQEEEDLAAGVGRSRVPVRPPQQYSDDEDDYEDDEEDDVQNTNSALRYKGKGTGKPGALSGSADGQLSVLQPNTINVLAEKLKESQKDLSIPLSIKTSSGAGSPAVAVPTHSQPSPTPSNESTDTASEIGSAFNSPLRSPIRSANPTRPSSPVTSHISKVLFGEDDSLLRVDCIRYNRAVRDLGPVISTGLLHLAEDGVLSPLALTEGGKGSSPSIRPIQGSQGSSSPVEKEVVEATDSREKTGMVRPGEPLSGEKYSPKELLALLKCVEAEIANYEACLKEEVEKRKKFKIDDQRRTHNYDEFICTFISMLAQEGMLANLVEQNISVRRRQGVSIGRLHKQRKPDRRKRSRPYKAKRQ
In short: as §1

EIF3F = EIF3F (UniProt O00303)
In short: as §1

EIF3H = EIF3H (UniProt O15372)
In short: as §1

FAM105A = target: T3, FAM105A (UniProt Q9NUU6)
T3 sequence (whole entry): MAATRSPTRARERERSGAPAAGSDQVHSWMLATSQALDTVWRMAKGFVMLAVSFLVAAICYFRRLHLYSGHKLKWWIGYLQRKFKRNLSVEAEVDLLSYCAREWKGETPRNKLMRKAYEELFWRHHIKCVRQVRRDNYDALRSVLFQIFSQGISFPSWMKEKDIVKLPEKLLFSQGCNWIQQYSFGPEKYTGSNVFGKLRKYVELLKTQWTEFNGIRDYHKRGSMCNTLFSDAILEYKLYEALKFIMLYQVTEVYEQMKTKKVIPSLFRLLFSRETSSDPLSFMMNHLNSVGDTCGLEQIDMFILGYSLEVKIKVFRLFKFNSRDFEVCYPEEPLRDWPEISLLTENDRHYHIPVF
In short: as §1

OTUB1 = OTUB1 (UniProt Q96FW1)
In short: as §1

OTUD4 = target: T4, OTUD4 (UniProt Q01804)
T4 sequence (whole entry): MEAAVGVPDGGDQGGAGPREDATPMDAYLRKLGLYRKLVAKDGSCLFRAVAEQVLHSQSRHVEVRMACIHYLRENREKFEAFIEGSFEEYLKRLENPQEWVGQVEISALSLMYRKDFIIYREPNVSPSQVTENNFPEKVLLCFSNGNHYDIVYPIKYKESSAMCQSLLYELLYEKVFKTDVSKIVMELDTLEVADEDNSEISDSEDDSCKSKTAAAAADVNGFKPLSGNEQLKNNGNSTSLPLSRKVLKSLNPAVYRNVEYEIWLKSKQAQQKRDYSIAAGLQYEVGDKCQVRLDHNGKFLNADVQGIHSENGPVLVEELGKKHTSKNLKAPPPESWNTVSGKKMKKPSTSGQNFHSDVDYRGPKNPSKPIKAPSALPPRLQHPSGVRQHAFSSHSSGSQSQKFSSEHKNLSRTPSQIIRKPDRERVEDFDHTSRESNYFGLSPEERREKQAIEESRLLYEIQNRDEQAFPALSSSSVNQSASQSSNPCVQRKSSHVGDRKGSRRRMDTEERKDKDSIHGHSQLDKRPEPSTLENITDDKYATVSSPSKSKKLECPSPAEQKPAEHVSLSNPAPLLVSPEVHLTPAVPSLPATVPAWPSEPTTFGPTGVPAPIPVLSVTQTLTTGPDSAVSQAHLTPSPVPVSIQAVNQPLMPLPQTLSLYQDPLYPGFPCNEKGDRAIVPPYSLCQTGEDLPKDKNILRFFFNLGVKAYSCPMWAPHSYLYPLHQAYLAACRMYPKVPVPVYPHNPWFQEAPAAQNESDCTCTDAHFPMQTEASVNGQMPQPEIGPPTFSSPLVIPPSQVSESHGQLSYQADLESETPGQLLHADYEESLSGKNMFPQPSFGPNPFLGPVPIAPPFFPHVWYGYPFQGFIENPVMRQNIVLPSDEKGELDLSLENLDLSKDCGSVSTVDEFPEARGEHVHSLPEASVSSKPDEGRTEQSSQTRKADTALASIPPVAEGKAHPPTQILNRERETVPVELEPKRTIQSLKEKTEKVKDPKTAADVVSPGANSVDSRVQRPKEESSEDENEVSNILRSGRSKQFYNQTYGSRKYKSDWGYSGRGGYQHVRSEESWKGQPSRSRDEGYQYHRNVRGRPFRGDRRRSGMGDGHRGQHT
In short: as §1

OTUD5 = target: T5, OTUD5 (UniProt Q96G74)
T5 sequence (whole entry): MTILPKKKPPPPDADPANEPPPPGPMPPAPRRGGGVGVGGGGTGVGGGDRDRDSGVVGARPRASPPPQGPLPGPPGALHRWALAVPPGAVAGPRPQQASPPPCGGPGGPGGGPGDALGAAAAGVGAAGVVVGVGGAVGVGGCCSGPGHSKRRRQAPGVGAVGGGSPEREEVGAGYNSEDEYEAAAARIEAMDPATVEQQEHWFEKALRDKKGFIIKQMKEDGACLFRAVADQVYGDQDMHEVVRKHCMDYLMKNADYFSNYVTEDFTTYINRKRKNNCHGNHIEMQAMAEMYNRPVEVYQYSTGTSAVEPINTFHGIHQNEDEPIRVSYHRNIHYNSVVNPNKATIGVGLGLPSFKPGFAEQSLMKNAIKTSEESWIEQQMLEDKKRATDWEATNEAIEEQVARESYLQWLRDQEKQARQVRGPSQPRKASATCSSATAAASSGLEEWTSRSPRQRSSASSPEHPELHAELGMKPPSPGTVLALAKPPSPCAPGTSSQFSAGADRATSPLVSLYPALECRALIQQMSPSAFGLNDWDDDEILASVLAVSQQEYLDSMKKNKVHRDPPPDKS
In short: as §1

Measured: log2 ratio of Biotin-Ahx-Ub-VS probe labelling

Chain of ATXN3 (P54252 whole entry): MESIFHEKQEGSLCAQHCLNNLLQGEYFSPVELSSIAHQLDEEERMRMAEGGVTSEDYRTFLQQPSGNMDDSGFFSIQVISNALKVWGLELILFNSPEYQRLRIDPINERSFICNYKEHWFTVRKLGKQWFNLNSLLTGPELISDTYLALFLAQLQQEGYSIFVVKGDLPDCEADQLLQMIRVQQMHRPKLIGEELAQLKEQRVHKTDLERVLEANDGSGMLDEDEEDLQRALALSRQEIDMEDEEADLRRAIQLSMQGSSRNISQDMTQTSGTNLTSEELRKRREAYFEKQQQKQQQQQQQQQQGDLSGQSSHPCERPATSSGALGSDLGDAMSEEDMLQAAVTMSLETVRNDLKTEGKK
Chain of EIF3H (O15372 whole entry): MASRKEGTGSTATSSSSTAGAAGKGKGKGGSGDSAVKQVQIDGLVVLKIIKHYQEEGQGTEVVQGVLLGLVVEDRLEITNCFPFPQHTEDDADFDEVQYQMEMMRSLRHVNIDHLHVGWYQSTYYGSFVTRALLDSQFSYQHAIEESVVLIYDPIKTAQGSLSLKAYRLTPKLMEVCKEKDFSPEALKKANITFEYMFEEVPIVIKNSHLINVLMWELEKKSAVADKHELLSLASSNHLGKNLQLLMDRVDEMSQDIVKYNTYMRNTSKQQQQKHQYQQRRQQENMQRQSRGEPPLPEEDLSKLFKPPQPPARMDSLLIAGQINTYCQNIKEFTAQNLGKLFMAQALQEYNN
Chain of OTUB1 (Q96FW1 whole entry): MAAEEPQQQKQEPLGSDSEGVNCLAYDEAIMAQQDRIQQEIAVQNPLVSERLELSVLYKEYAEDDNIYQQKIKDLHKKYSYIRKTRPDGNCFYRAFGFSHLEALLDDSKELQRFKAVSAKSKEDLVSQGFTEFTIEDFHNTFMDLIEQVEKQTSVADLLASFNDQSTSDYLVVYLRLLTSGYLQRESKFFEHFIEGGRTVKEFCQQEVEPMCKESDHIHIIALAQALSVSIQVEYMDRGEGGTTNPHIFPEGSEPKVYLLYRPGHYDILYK
Chain of EIF3F (O00303 whole entry): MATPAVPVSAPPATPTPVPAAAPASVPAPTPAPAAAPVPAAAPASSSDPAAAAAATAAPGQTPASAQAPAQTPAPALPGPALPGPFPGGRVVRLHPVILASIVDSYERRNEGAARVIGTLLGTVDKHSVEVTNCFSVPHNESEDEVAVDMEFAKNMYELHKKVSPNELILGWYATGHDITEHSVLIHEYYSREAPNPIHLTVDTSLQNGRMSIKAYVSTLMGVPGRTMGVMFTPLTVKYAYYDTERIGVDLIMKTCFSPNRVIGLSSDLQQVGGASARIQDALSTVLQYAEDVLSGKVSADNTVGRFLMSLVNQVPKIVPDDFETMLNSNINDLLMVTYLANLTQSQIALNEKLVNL

O=C(CCl)N1CCc2ccccc2C(O)C1 (centres undefined)
active: OTUD5 -1.31
inactive: ALG13 0.0799 | ATXN3 -0.585 | BAP1 -0.705 | EIF3F -0.125 | EIF3H -0.359 | FAM105A -0.413 | OTUB1 0.0821 | OTUD4 -0.69
